Drawing on PubChem BioAssay AID435005 (Broad Institute, 2010), this text covers protection from apoptosis for 88 compounds.

Values joined by “and” are separate entries in the source; they are usually repeats but may differ in a detail not shown here. Equal values may be shown once. The whole screen tested about 300,000 compounds, of which about 2,400 (0.8%) were called active.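 Rule for the calls: active = Every replicate reaches about 75%, or at least half do and their mean reaches it too (limit read from the data); inconclusive = At least half of replicates reach the limit but their mean does not; inactive = Under half of replicates reach the limit.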 The sample as a whole holds a higher share of actives than the screen did. A structure can be active in one record and inactive in another.

The assay in a line: INS-1E beta cell survival under cytokines – luminescence, primary screen (AID 435005).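 Note: 0% = cytokine-treated negative control wells and 100% = positive control rescue; higher means more ATP so stronger rescue from cytokine killing.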 The note with it: INS-1E cytokine-induced death, ATP luminescence, 48 h; stronger effect = higher value; percent of positive-control rescue, neutral wells zero; concentration not given here.
As to `CN(C)C(=O)COC(=O)c1cccc(S(=O)(=O)N2CC3(C)CC2CC(C)(C)C3)c1` (stereo not drawn), the protection from apoptosis is -3.78% (inactive). In the case of `Nc1nc2n(n1)C(c1ccco1)CC(c1ccc(Cl)c(Cl)c1)N2` (stereo not drawn) it was 0.887% (inactive); in that of `Cc1cc(=O)[nH]c(SCC(=O)N2c3ccccc3CC2C)n1` (stereo not drawn), -8.13% (inactive); in that of `COc1ccc(S(=O)(=O)Nc2ccc3oc(C)c(C(C)=O)c3c2)cc1`, 87.4% (active). In the case of `COc1ccc(CCNC(=O)CSc2nc3[nH]ncc3c(=O)n2-c2cccc(C(F)(F)F)c2)cc1OC` it was 4.86% (inactive). For the compound `COc1ccc(S(=O)(=O)/N=C2\C=C(NS(=O)(=O)c3ccccc3)C(=O)c3ccccc32)cc1`, the protection from apoptosis is 1.27% (inactive). As for `COc1ccccc1/C=N\Nc1cc(C)nc(-n2nc(C)cc2C)n1`, the protection from apoptosis was 85.5% (active).

In the case of `CC(=O)NC(=S)Nc1ccc(NC(=O)c2cccnc2)cc1`, the protection from apoptosis is -1.43% (inactive). Turning to `O=C(Cc1ccc2c(c1)CCCC2)Nc1ccccc1Cl`, the protection from apoptosis is 9.68% (inactive). Regarding `O=C(c1cccnc1)N(c1cc2sc(=O)oc2c2ccccc12)S(=O)(=O)c1ccccc1`, the protection from apoptosis was 81.4% (active). Turning to `N/C(=N\OC(=O)Nc1ccc(Cl)c(Cl)c1)c1ncc(C(F)(F)F)cc1Cl`, the protection from apoptosis was -13.2% (inactive). The value for `O=C(N[C@@H]1C/C=C\C[C@@H](CC(=O)N(CCO)Cc2ccccc2)C(=O)N[C@H](Cc2ccccc2)COC1=O)OCC1c2ccccc2-c2ccccc21` was 50.5% (inactive); that for `Nc1nonc1-n1nnc(C(=O)N/N=C\c2ccncc2)c1CN1CCCCC1` was -8.98% (inactive); that for `C/C(=N\NC(=O)c1ccoc1C)c1ccccc1O` was 79.7% (active). In the case of `CCOc1cc2ccccc2cc1C(=O)Nc1ccccn1` it was -5.78% (inactive). Regarding `Cc1ccc(Oc2nc(-c3ccccn3)nc3ccccc23)cc1`, the protection from apoptosis was 101% (active). For `CCOC(=O)C1CCN(CC(=O)Nc2ccc(OC)c(S(=O)(=O)N3CCCCC3)c2)CC1`, the protection from apoptosis is 0.731% (inactive). In the case of `Fc1ccc2cnc(-c3ccccc3)cc2c1`, the protection from apoptosis was -4.87% (inactive). On to `Cc1cc(S(=O)(=O)NC2CCCCC2)ccc1OCC(=O)NCc1cccnc1`, for which the protection from apoptosis was 6.11% (inactive).

For `O=C1/C(=C\c2cccnc2)CN(Cc2ccccc2)C/C1=C\c1cccnc1`, the protection from apoptosis is 83.8% (active). `CCCc1nnc(SCC(=O)Nc2ccc(C(=O)OCC)cc2)o1`: the protection from apoptosis was 1.98% (inactive). For `Clc1cccc(CN2COc3c(cc(Cl)c4cccnc34)C2)c1`, the protection from apoptosis was 85.5% (active). The value for `COC(=O)[C@]1(Cc2ccccc2)N[C@H](CN(C)S(=O)(=O)c2ccc(OC(F)(F)F)cc2)[C@@H]2C(=O)N(Cc3ccccc3)C(=O)[C@@H]21` was 10.5% (inactive); that for `Cc1ccc(-c2nn(-c3ccccc3)cc2/C=N/NC(=O)c2ccc3c(c2)OCO3)cc1` was 110% (active); that for `NS(=O)(=O)c1ccc(CNC(=O)c2cccc(S(=O)(=O)N3CCc4ccccc43)c2)cc1` was 1.37% (inactive). Regarding `O=C(N/N=C/c1ccccn1)c1cccnc1`, the protection from apoptosis is -0.0642% (inactive). In the case of `CN(C)CCNC(=O)c1[nH]nc2c1CCc1ccccc1-2` it was -8.17% (inactive). On to `O=S(=O)(NCC1CN(S(=O)(=O)c2ccc3c(c2)OCCO3)C1)c1c(F)cccc1F`, for which the protection from apoptosis is -0.452% (inactive). For the compound `COc1ccc(-c2nn(-c3ccccc3)cc2/C=N/Nc2ccccn2)cc1OC`, the protection from apoptosis is 59.9% (inactive). `O=C(Nc1cn(-c2ccccc2)nc1-c1ccccc1)c1ccccc1`: the protection from apoptosis is 2.47% (inactive). Take `CCN(CC)c1ccc(/C=N/Nc2nc(C)cc(C)n2)c(O)c1`: the protection from apoptosis is 81.7% (active). In the case of `COc1cccc(NC(=O)COC(=O)c2ccc3ccccc3n2)c1` it was -5.49% (inactive); in that of `CS(=O)(=O)c1ccc2nc(NC(=O)c3ccc(N4CCCC4=O)cc3)sc2c1`, 2.56% (inactive); in that of `CCOc1ccc(NC(=O)c2ccccc2NS(C)(=O)=O)cc1`, 0.287% (inactive). Regarding `O=C1N[C@H](Cc2c[nH]c3ccccc23)COC(=O)[C@H](Cc2ccc(F)cc2)C/C=C\C[C@H]1CC(=O)N(CCO)Cc1ccccc1`, the protection from apoptosis was -0.37% (inactive). For `COc1ccc(C(CCNCc2ccccc2F)c2ccc(F)cc2)cc1` (stereo not drawn), the protection from apoptosis was 1.89% (inactive). Consider `CCOC(=O)c1cnc(-c2ccccc2)nc1Oc1ccc(C)cc1`, for which the protection from apoptosis is -3.84% (inactive). For `C=CCC[C@H](Cc1ccc(F)cc1)C(=O)OC[C@@H](Cc1c[nH]c2ccccc12)NC(=O)[C@H](CC=C)CC(=O)N[C@H](CO)Cc1ccccc1`, the protection from apoptosis is -1.63% (inactive).

With `COc1ccc2nc3n(c(=O)c2c1)-c1cc(C)ccc1C(=O)NC3Cc1ccc(O)cc1` (stereo not drawn), the protection from apoptosis is 9.76% (inactive). On to `Oc1ccc(N=Nc2nccs2)c(O)c1`, for which the protection from apoptosis was 98.3% (active). In the case of `Cc1occc(=O)c1OCc1ccc(F)cc1`, the protection from apoptosis is -6.87% (inactive). As for `CC(NC(=O)COC(=O)Cn1cc(C(F)(F)F)ccc1=O)c1ccccc1` (stereo not drawn), the protection from apoptosis was 1.74% (inactive).

With `C#CCOCCOCCOCCNc1nc(N2CCN(C(=O)C([C@@H](C)O)n3cc([C@@H](N)CCCCN)nn3)CC2)nc(N2CCN(C(=O)[C@H](CCCCN)n3cc(CN)nn3)CC2)n1` (stereo partly drawn), the protection from apoptosis is 0.272% (inactive). In the case of `COc1cc(/C=N/Nc2nc3ccccc3s2)ccc1O`, the protection from apoptosis was -9.44% (inactive).

On to `Cc1ccc(C(=O)Nc2ccccc2-c2ccccc2)cc1S(=O)(=O)Nc1ccccc1`, for which the protection from apoptosis is 12.9% (inactive). Regarding `COc1ccc(-c2nn(-c3ccccc3)cc2/C=C\C(=O)Nc2ccc(C(=O)O)cc2)cc1`, the protection from apoptosis is 8.98% (inactive).

Take `CC(=O)Nc1ccc(S(=O)(=O)NCCC(=O)N2CCN(c3ccccc3Cl)CC2)cc1`: the protection from apoptosis is 4.22% (inactive). On to `CC(=O)N1CCCc2cc(S(=O)(=O)N3CCCC(C(=O)N4CCN(c5cccc(Cl)c5)CC4)C3)ccc21` (stereo not drawn), for which the protection from apoptosis is 89.9% (active). Regarding `CCn1c(/C=C/c2ccc([N+](=O)[O-])o2)nc2ccccc2c1=O`, the protection from apoptosis is 104% (active). The value for `O=C(Nc1c2c(nc3ccccc13)CCCC2)c1ccccc1Br` was -2.43% (inactive); that for `Fc1ccc(/C=N/Nc2nc(-c3cccnc3)nc3ccccc23)cc1` was 12.4% (inactive).

Take `C/C(=N\NC(=O)c1ccccc1C)c1ccc(N2CCOCC2)cc1`: the protection from apoptosis was -16.8% (inactive). For `Cc1ccc(NC(=O)OCc2cncs2)cc1`, the protection from apoptosis was -4.61% (inactive). Consider `O=C(NCC#CCSc1nnc(-c2cccc3ccccc23)o1)c1cccs1`, for which the protection from apoptosis was 109% (active).

For the compound `Cc1cccc2nc(CSc3nc4[nH]ncc4c(=O)n3-c3cccc(Cl)c3)cc(=O)n12`, the protection from apoptosis was 92.7% (active). On to `CC(=O)Nc1ccc(S(=O)(=O)Nc2ccc(N3CCOCC3)c(F)c2)cc1`, for which the protection from apoptosis was 2.71% (inactive). Regarding `CN(C)S(=O)(=O)c1cccc(NC(=O)COc2ccc3ccccc3c2)c1`, the protection from apoptosis was -1.11% (inactive). The value for `Cc1cc(C)nc(N/N=C/c2ccc([N+](=O)[O-])o2)n1` was -3.24% (inactive). For `CCOC(=O)N1CCN(C(c2cccnc2)c2ccc3cccnc3c2O)CC1` (stereo not drawn), the protection from apoptosis is 35.8% (inactive). For the compound `COc1ccc(NC(=O)N(C)C[C@H]2Oc3ccc(NC(=O)C4CC4)cc3C(=O)N([C@H](C)CO)C[C@@H]2C)cc1`, the protection from apoptosis is -3.33% (inactive).

`O=C(Nc1ccc(C(F)(F)F)cc1)c1cccc(-n2cnnn2)c1`: the protection from apoptosis is 8.03% (inactive).

Turning to `CCOC(=O)c1ccccc1C(=O)N1CCOCCOCCOCC1`, the protection from apoptosis was 0.0542% (inactive). As for `Cc1ccc(C(=O)C[n+]2cc(-c3ccccc3)n3c2CCCCC3)cc1`, the protection from apoptosis is 80.4% (active) and 69.5% (inactive). With `NS(=O)(=O)c1ccc2nc(NC(=O)C3=COCCO3)sc2c1`, the protection from apoptosis was -1.35% (inactive). As for `CC(C)(C)OC(=O)NNc1c2ccccc2nc2ccccc12`, the protection from apoptosis is 24.9% (inactive). For the compound `CSc1nc(-c2ccccc2)nc(C(Cl)Cl)n1`, the protection from apoptosis is 105% (active).

Turning to `Cc1ccc(S(=O)(=O)N2CCN(c3ncnc4ccccc34)CC2)cc1`, the protection from apoptosis was 102% (active).

As for `COc1ccc(OC)c(-c2csc(NC(=O)COC(=O)C3CC3)n2)c1`, the protection from apoptosis is -4.15% (inactive).

Consider `CC1CCCCC1NCC(=O)Nc1ccccc1C(=O)Nc1ccccc1` (stereo not drawn), for which the protection from apoptosis is 4.75% (inactive). In the case of `CCOc1ccccc1C1CC(c2ccccc2)Nc2nc(N)nn21` (stereo not drawn), the protection from apoptosis was 2.14% (inactive). As for `O=C(CN1CCc2ccccc2C1)Nc1cccc(S(=O)(=O)N2CCOCC2)c1`, the protection from apoptosis was 0.0837% (inactive). For the compound `O=C(CSc1ccccc1)Nc1cccc(S(=O)(=O)N2CCCCC2)c1`, the protection from apoptosis is -5.41% (inactive). For the compound `CC(C)n1cnc2c(NCc3ccccc3)cc(OCC3CCN(C)CC3)cc21`, the protection from apoptosis is -8.55% (inactive). As for `COc1cccc(/C(C)=N/Nc2ncc(Cl)cc2Cl)c1`, the protection from apoptosis is -0.169% (inactive). Regarding `CCN(C[C@H]1N[C@@](CC)(C(=O)OC)[C@H]2C(=O)N(Cc3ccccc3)C(=O)[C@@H]12)S(=O)(=O)c1ccc(C(F)(F)F)cc1`, the protection from apoptosis was 13.9% (inactive). Regarding `CCOC(=O)c1cc(NC(=O)c2cccnc2)ccn1`, the protection from apoptosis is -6.76% (inactive). For `Cc1cccc(C(=O)N[C@H](C(=O)NCc2cccs2)C(C)C)c1`, the protection from apoptosis was 3.35% (inactive). The value for `O=C(O)c1ccc(N/N=C/c2cn(-c3ccccc3)nc2-c2cccs2)cc1` was -0.771% (inactive); that for `O=C(Nc1nc2ccc([N+](=O)[O-])cc2s1)c1ccc(S(=O)(=O)N2CCCc3ccccc32)cc1` was 113% (active).

With `COc1ccccc1-c1oc2ccccc2c1C#CCCCCO`, the protection from apoptosis was -5.68% (inactive). For the compound `Cc1ccc(NC(=O)C2CC2)cc1S(=O)(=O)N1CCOCC1`, the protection from apoptosis was -4.34% (inactive). For `O=C(CSc1nc2ccccc2c(=O)n1Cc1ccc(F)cc1)NCC1CCCO1` (stereo not drawn), the protection from apoptosis was -5.32% (inactive). In the case of `CCOC(=O)C1=C(CN2CCc3ccccc32)NC(=O)NC1c1ccc(Cl)cc1` (stereo not drawn), the protection from apoptosis was -0.812% (inactive). For `Cc1c(Cl)c([N+](=O)[O-])nn1CCCC(=O)Nc1cc(Cl)ccc1Cl`, the protection from apoptosis was 5.23% (inactive). The value for `Cc1ccc(C2CC(c3cccc(C)c3)n3nc(N)nc3N2)cc1` (stereo not drawn) was 101% (active); that for `CC(=O)Nc1ccc(S(=O)(=O)NCC(=O)OCC(=O)c2ccc[nH]2)cc1` was 0.385% (inactive); that for `Cc1nc(Cl)cc(N/N=C/c2ccccc2)n1` was 0.482% (inactive). In the case of `Cc1cccc(-n2ncc3c(=O)[nH]c(SCC(=O)Nc4cc(C)on4)nc32)c1`, the protection from apoptosis is 1.12% (inactive).
